Data as given in PubChem BioAssay (Tox21).
Records with an inconclusive call do not appear. Entries that show only a call come without a potency. Active and inactive are the calls of the source. Unless noted, calls follow the shape of the dose curve; as a rule, active = well fitted curve in the direction sought with a large enough effect in the repeat runs; inconclusive = weak or mixed curves; inactive = no such curve, though single readings can be large; an effect the other way counts as inactive or inconclusive.

Legend:
[1] = qHTS assay to identify small molecule agonists of the peroxisome proliferator-activated receptor delta (PPARd) signaling pathway - cell viability counter screen (AID 743211); settings: PPARd-bla HEK293H viability, CellTiter-Glo luminescence, 17 h; series mostly up to 62.6 µM; also: nearly all actives have a fitted effect of over 55% in size; also: potency is read from the fitted curve at half-maximal effect
Procedure, shortened: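 PPARd-bla HEK293H cells (UAS-beta-lactamase reporter) were treated with compounds for 17 h at 37 C. Viability was then read in the same wells by CellTiter-Glo luminescence after 30 min at room temperature.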

[2] = molecular target: Peroxisome proliferator-activated receptor delta (Homo sapiens) (UniProt Q03181); test: qHTS assay to identify small molecule agonists of the peroxisome proliferator-activated receptor delta (PPARd) signaling pathway (AID 743212; calls by dose curve); settings: HEK293H PPARd-UAS-bla, beta-lactamase FRET ratio, 17 h; series mostly up to 62.6 µM
Peroxisome proliferator-activated receptor delta (Homo sapiens), sequence (Q03181 whole entry, looked up): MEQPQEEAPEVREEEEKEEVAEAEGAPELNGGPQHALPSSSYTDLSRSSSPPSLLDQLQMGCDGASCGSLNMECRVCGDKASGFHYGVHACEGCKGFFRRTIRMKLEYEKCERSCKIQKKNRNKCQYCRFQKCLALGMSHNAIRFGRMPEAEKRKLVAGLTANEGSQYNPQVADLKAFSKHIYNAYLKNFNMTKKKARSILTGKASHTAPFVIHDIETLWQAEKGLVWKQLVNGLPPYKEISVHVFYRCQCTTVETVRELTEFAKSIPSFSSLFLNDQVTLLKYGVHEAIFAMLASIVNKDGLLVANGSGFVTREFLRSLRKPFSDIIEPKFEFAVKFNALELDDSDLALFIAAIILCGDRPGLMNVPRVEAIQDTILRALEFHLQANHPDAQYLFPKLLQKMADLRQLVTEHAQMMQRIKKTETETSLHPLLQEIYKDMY
Procedure, shortened: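 A PPARd-bla HEK293H line with beta-lactamase under an Upstream Activator Sequence is treated with compounds at 37 C. Substrate loading for 2 h at room temperature precedes the fluorescence measurement.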

[3] = qHTS assay to identify small molecule antagonists of the peroxisome proliferator-activated receptor delta (PPARd) signaling pathway - cell viability counter screen (AID 743213); settings: PPARd-bla HEK293H viability, CellTiter-Glo luminescence, 17 h; series mostly up to 62 µM; also: nearly all actives have a fitted effect of over 50% in size; also: potency is read from the fitted curve at half-maximal effect
Procedure, shortened: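 In this counter screen, HEK293H cells carrying a UAS-beta-lactamase reporter are co-treated with test compounds and 300 nM L165041 (final) for 17 h at 37 C; cell viability is quantified by CellTiter-Glo luminescence.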

[4] = molecular target: Peroxisome proliferator-activated receptor delta (Homo sapiens) (UniProt Q03181); test: qHTS assay to identify small molecule antagonists of the peroxisome proliferator-activated receptor delta (PPARd) signaling pathway (AID 743215; active = well fitted inhibition curve with a large enough effect in the signal ratio in the repeat runs, not every such curve was filed as active; the % refers to the signal ratio;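 also: cells stimulated with agonist L165041 at 300 nM final during compound exposure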; also: potency is read from the fitted curve at half-maximal effect); settings: HEK293H PPARd-UAS-bla, beta-lactamase FRET ratio, antagonist, 17 h; series mostly up to 62 µM
Procedure, shortened: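 PPARd-bla HEK293H cells (UAS-bla reporter) preincubated 5 h, then given compound plus 300 nM final L165041 agonist for 17 h at 37 C. Beta-lactamase activity read by LiveBLAzer B/G FRET substrate fluorescence after 2 h at room temperature.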

[5] = qHTS assay to identify small molecule antagonists of the farnesoid-X-receptor (FXR) signaling pathway - cell viability counter screen (AID 743221; active = well fitted cell-killing curve with a large enough effect in the repeat runs, not every such curve was filed as active; also: nearly all actives have a fitted effect of over 50% in size; also: potency is read from the fitted curve at half-maximal effect); settings: FXR-bla HEK293T viability, CellTiter-Glo luminescence, 16 h; series mostly up to 62.6 µM
Procedure, shortened: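 FXR-UAS-bla HEK 293T cells were treated with test compounds plus chenodeoxycholic acid (50 uM final) for 16 h at 37 C. Cell viability in the same wells was then read as CellTiter-Glo luminescence after 30 min at room temperature.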

[6] = molecular target: Vitamin D3 receptor (Homo sapiens) (UniProt P11473); test: qHTS assay to identify small molecule agonists of the vitamin D receptor (VDR) signaling pathway (AID 743222; calls by dose curve); settings: HEK293T VDR-UAS-bla, beta-lactamase FRET ratio, 16 h; series mostly up to 63.5 µM
Vitamin D3 receptor (Homo sapiens), sequence (P11473 whole entry, looked up): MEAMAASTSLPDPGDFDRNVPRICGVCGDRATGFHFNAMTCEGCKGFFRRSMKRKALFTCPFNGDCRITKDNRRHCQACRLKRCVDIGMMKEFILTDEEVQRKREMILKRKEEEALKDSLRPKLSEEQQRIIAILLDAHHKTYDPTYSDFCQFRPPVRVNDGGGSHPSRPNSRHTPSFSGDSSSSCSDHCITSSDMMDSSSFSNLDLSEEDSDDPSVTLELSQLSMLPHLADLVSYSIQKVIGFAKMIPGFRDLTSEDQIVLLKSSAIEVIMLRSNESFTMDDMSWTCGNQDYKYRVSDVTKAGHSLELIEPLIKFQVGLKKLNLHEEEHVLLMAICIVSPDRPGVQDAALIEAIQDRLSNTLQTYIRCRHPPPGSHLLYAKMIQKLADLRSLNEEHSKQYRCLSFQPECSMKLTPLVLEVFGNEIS
Procedure, shortened: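 VDR-bla cells plated 4 h at 37 C, then exposed to compounds for 16 h at 37 C. Beta-lactamase reporter activity measured by fluorescence after 2 h room-temperature loading with LiveBLAzer B/G FRET substrate.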

[7] = molecular target: Vitamin D3 receptor (Homo sapiens) (UniProt P11473); test: qHTS assay to identify small molecule antagonists of the vitamin D receptor (VDR) signaling pathway (AID 743223; active = well fitted inhibition curve with a large enough effect in the signal ratio in the repeat runs, not every such curve was filed as active; the % refers to the signal ratio); settings: VDR-UAS-bla HEK293T, beta-lactamase FRET ratio, 16 h; series mostly up to 61 µM
Procedure, shortened: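 VDR-bla cells were plated, incubated 4 h at 37C, then given compound and 1alpha,25-dihydroxyvitamin D3 (3 nM final). After 16 h at 37C, LiveBLAzer B/G FRET substrate was added for 2 h at room temperature and fluorescence read.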

[8] = qHTS assay to identify small molecule agonists of the vitamin D receptor (VDR) signaling pathway - cell viability counter screen (AID 743224); settings: VDR-bla HEK293T viability, CellTiter-Glo luminescence, 16 h; series mostly up to 62.6 µM; also: nearly all actives have a fitted effect of over 50% in size; also: potency is read from the fitted curve at half-maximal effect
Procedure, shortened: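 VDR-bla cells, 4 h after plating, exposed to compounds for 16 h at 37C; viability then read in the same wells as CellTiter-Glo luminescence after 30 min at room temperature, following the bla FRET read.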

[9] = qHTS assay to identify small molecule agonists of the NFkB signaling pathway (AID 1159509; active = well fitted curve in the direction sought with a large enough effect in the signal ratio in the repeat runs, not every such curve was filed as active; the % refers to the signal ratio); settings: NFkB-bla ME-180 cells, beta-lactamase FRET ratio, 5 h; series mostly up to 61 µM
Procedure, shortened: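 ME-180 NFkB-bla, 2,000 cells/well, overnight plating; cpd pinned in DMSO, 5 h 37 C; B/G FRET substrate 1.5 h RT; ex 405, em 460/530 nm.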

[10] = qHTS assay to identify small molecule agonists of the endoplasmic reticulum stress response signaling pathway (AID 1159516; active = well fitted activation curve with a large enough effect in the signal ratio in the repeat runs, not every such curve was filed as active; the % refers to the signal ratio); settings: ESRE-bla HeLa, ER stress beta-lactamase reporter, 5 h; series mostly up to 61 µM
Procedure, shortened: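 CellSensor ESRE-bla HeLa cells, 1,500 per well, plated overnight, then exposed to compounds for 5 hr at 37 C. Beta-lactamase reporter read with LiveBLAzer B/G FRET substrate after 2 hr at room temperature, 405 nm excitation, 460 and 530 nm emission.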

[11] = qHTS assay to identify small molecule agonists of the endoplasmic reticulum stress response signaling pathway - cell viability counter screen (AID 1159517; calls by dose curve;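 also: HeLa cells carrying an ER stress response element beta-lactamase reporter; nearly all actives have a fitted effect of over 50% in size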); settings: ESRE-bla HeLa viability, CellTiter-Glo luminescence, 5 h; series mostly up to 61 µM
Procedure, shortened: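 CellTiter-Glo was added to wells already read for beta-lactamase FRET, and luminescence was recorded 30 min later. Cells: ESRE-bla HeLa, 1,500 per well, compound exposure 5 hr at 37 C.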

[12] = qHTS assay to identify small molecule antagonists of the retinoid-related orphan receptor gamma (ROR-gamma) signaling pathway - cell viability counter screen (AID 1159520); settings: Tet-on RORgamma CHO cells viability, ATP luminescence, 16 h; series mostly up to 92.4 µM; also: nearly all actives have a fitted effect of over 50% in size
Procedure, shortened: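 Tet-on ROR gamma CHO cells (1,000/well) were plated 4 hr, given compounds in DMSO for 2 hr at 37 C, then induced with 1 uM final doxycycline for 16 hr. Viability was read as ATP by CellTiter-Glo luminescence after 30 min.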

[13] = molecular target: Nuclear receptor ROR-gamma (Homo sapiens) (UniProt P51449); test: qHTS assay to identify small molecule antagonists of the retinoid-related orphan receptor gamma (ROR-gamma) signaling pathway (AID 1159521); settings: Tet-on RORgamma CHO cells, RORE-luciferase, 16 h; series mostly up to 92.4 µM
Procedure, shortened: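 Tet-on RORγ CHO cells carrying a ROR response element–luciferase reporter were pretreated with compounds for 2 h, then induced with 1 uM (final) doxycycline hyclate for 16 h at 37 C. Antagonism was read as decreased ONE-Glo luminescence.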

[14] = qHTS assay to identify small molecule agonists of the AP-1 signaling pathway - cell viability counter screen (AID 1159525; calls by dose curve; also: nearly all actives have a fitted effect of over 55% in size); settings: ME-180 AP-1-bla cells viability, ATP luminescence, 5 h; series mostly up to 76.8 µM
Procedure, shortened: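 ME-180 AP-1-bla, 2500 cells/well, Opti-MEM + 0.5% dialyzed FBS; overnight 37 °C; cpd 15-pt titration, 5 h 37 °C; CellTiter-Glo 30 min RT; luminescence read; normalised to TOAB and DMSO controls.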

[15] = qHTS assay to identify small molecule agonists of the AP-1 signaling pathway (AID 1159526; calls by dose curve); settings: ME-180 (cervical carcinoma) AP-1-bla reporter, beta-lactamase FRET ratio, 5 h; series mostly up to 76.8 µM
[16] = molecular target: Bile acid receptor (Homo sapiens) (UniProt Q96RI1); test: qHTS assay to identify small molecule agonists of the farnesoid-X-receptor (FXR) signaling pathway (AID 743220; active = well fitted activation curve with a large enough effect in the signal ratio in the repeat runs, not every such curve was filed as active; the % refers to the signal ratio); settings: HEK293T FXR-UAS-bla, beta-lactamase FRET ratio, 16 h; series mostly up to 62.6 µM
Bile acid receptor (Homo sapiens), sequence (Q96RI1 whole entry, looked up): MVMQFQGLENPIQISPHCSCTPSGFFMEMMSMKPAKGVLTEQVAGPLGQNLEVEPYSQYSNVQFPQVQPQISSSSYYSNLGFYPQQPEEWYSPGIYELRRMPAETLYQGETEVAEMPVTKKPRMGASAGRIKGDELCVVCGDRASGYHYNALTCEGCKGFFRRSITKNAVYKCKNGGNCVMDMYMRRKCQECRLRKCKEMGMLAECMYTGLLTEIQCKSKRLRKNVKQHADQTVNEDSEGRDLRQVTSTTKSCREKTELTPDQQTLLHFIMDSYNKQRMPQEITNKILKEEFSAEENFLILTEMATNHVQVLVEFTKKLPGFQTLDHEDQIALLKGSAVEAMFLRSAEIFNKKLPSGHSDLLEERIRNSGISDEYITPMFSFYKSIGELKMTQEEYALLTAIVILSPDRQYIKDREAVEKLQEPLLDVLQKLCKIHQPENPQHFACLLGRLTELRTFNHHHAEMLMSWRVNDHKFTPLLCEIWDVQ
Procedure, shortened: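 Beta-lactamase reporter under UAS control in GeneBLAzer FXR HEK 293T cells (5000/well) measured with LiveBLAzer FRET substrate after 2 h at room temperature. Compound exposure lasted 16 h at 37C.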

[17] = qHTS assay to identify small molecule antagonists of the vitamin D receptor (VDR) signaling pathway - cell viability counter screen (AID 743225); settings: VDR-bla HEK293T viability, CellTiter-Glo luminescence, 16 h; series mostly up to 61 µM; also: nearly all actives have a fitted effect of over 50% in size; also: potency is read from the fitted curve at half-maximal effect
Procedure, shortened: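 VDR-bla HEK 293T cells, 4 h pre-incubation at 37C, then compound plus 1-alpha,25-dihydroxyvitamin D3 (3 nM final) for 16 h. After the beta-lactamase FRET read, CellTiter-Glo was added to the same wells; luminescence after 30 min at room temperature.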

[18] = qHTS assay to identify small molecule agonists of the NFkB signaling pathway - cell viability counter screen (AID 1159515; calls by dose curve; also: nearly all actives have a fitted effect of over 55% in size); settings: NFkB-bla ME-180 viability, CellTiter-Glo luminescence, 5 h; series mostly up to 61 µM
Procedure, shortened: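 NFkB-bla ME-180 cells, 2,000/well, plated overnight at 37 C; compound added for 5 hr at 37 C. Viability read in the same wells as the bla reporter, by CellTiter-Glo luminescence after 30 min at room temperature.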

[19] = molecular target: Bile acid receptor (Homo sapiens) (UniProt Q96RI1); test: qHTS assay to identify small molecule antagonists of the farnesoid-X-receptor (FXR) signaling pathway (AID 743217; active = well fitted inhibition curve with a large enough effect in the signal ratio in the repeat runs, not every such curve was filed as active; the % refers to the signal ratio); settings: HEK293T FXR-UAS-bla, beta-lactamase ratio, CDCA-stimulated, 16 h; series mostly up to 62.6 µM
Procedure, shortened: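 FXR-UAS-bla HEK 293T cells (beta-lactamase reporter) given compound plus chenodeoxycholic acid (50 uM final), 16 h at 37C. LiveBLAzer B/G FRET substrate added for 2 h at room temperature; fluorescence read.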

[20] = qHTS assay to identify small molecule agonists of the farnesoid-X-receptor (FXR) signaling pathway - cell viability counter screen (AID 743218); settings: FXR-bla HEK293T viability, CellTiter-Glo luminescence, 16 h; series mostly up to 62.6 µM; also: nearly all actives have a fitted effect of over 45% in size; also: potency is read from the fitted curve at half-maximal effect
Procedure, shortened: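 FXR-UAS-bla HEK 293T cells exposed to compounds for 16 h at 37C. Cytotoxicity read in the same wells by CellTiter-Glo luminescence after 30 min at room temperature, following the beta-lactamase FRET read.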

| SMILES | Potency [1] | Potency [2] | Potency [3] | Potency [4] | Potency [5] | Potency [6] | Potency [7] | Potency [8] | Potency [9] | Potency [10] | Potency [11] | Potency [12] | Potency [13] | Potency [14] | Potency [15] | Potency [16] | Potency [17] | Potency [18] | Potency [19] | Potency [20] |
| --- | --- | --- | --- | --- | --- | --- | --- | --- | --- | --- | --- | --- | --- | --- | --- | --- | --- | --- | --- | --- |
| CCCCCCNC(=O)n1cc(F)c(=O)[nH]c1=O | inactive | inactive | inactive | inactive | inactive | inactive | inactive | inactive | inactive | inactive | inactive | inactive | inactive | inactive | inactive |  |  |  |  |  |
| Cc1c(C)c2c(c(C)c1OC(=O)CCC(=O)OCCO)CC[C@@](C)(CCC[C@H](C)CCC[C@H](C)CCCC(C)C)O2 | 33.5 µM (active) | inactive |  |  |  |  |  | 26.6 µM (active) | inactive |  |  | inactive |  | inactive |  | inactive | 26.8 µM (active) | inactive |  |  |
| Oc1cccc(Nc2ccccc2)c1 | inactive | inactive | inactive | inactive | inactive |  |  | inactive | inactive | inactive | inactive | inactive | inactive | inactive | inactive | inactive | inactive |  | inactive | inactive |
| c1ccc2sc(SN(C3CCCCC3)C3CCCCC3)nc2c1 | inactive | inactive | inactive | inactive | inactive | inactive | inactive | inactive | inactive | inactive | inactive | inactive | inactive | inactive | inactive | inactive | inactive |  | inactive | inactive |
| Cc1cc(O)c(C)c(C)c1O | inactive | inactive | inactive | inactive | inactive |  |  | 29.8 µM (active) | inactive | inactive | inactive | inactive | inactive | inactive | inactive |  |  |  |  | inactive |
| CC(=O)Nc1ccc(C)cc1C | inactive | inactive | inactive | inactive | inactive | inactive | inactive | inactive | inactive | inactive | inactive | inactive | inactive | inactive | inactive | inactive | inactive |  | inactive | inactive |
| C=CC(=O)OCC1CC2CC1C1CCC(COC(=O)C=C)C21 (configuration not stated) | inactive |  |  |  |  | inactive |  |  | inactive |  |  |  |  |  |  |  |  | inactive |  | inactive |
| Cc1ccccc1N=C(N)Nc1ccccc1C | inactive | inactive | inactive |  | inactive | inactive | inactive | inactive | inactive | inactive | inactive | inactive | inactive | inactive | inactive | inactive |  |  | inactive | inactive |
| C[C@@H]1CN(CCCn2c3ccccc3c3ccccc32)C[C@H](C)N1 | 10.6 µM (active) |  | 9.44 µM (active) | 29.8 µM (active) | 29.8 µM (active) |  |  | 26.6 µM (active) | inactive |  |  |  |  | inactive | inactive |  | 23.9 µM (active) | inactive |  | 15 µM (active) |
| O=c1[nH]ncc2ccccc12 | inactive | inactive | inactive |  | inactive | inactive | inactive | inactive | inactive | inactive | inactive | inactive | inactive | inactive | inactive |  | inactive |  |  | inactive |
| CC=C(Cl)Cl | inactive | inactive | inactive | inactive | inactive | inactive | inactive | inactive | inactive |  |  | inactive |  | inactive | inactive |  | inactive | inactive |  | inactive |
| Oc1ccc(Cl)c2cccnc12 | 0.596 µM (active) |  |  | 1.06 µM (active) | inactive |  |  | 0.376 µM (active) | inactive |  |  |  | inactive | inactive |  | inactive |  | inactive |  | inactive |
